Assay [1] is described as follows: qHTS assay for small molecule agonists of the p53 signaling pathway (AID 651631; calls by dose curve; further: nearly all actives have a fitted effect of over 15% in size; further: potency means the concentration at half of the fitted maximal effect). An outline of the steps:
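HCT-116 cells carrying a stable p53 response element–beta-lactamase reporter were plated, rested 5 h at 37 °C, then exposed to compound in DMSO for 16 h at 37 °C; reporter activity was read as FRET substrate fluorescence after 2 h at room temperature.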

A short description of assay [2]: qHTS assay for small molecules that induce genotoxicity in human embryonic kidney cells expressing luciferase-tagged ATAD5 (AID 651632). Further: nearly all actives have a fitted effect of over 15% in size. An outline of the steps:
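Concentration-response screen for ATAD5 upregulation in HEK293T luciferase reporter cells; 16 hr treatment at 37C, then luminescence after 30 min with Amplite at room temperature.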
In general terms: Quantitative high-throughput screening tests each substance at several concentrations.

A short description of assay [3]: qHTS assay for small molecule agonists of the p53 signaling pathway - cell viability (AID 651633; calls by dose curve; further: series mostly up to about 83 µM; nearly all actives have a fitted effect of over 30% in size). An outline of the steps: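 p53RE-bla cells were treated with compound for 16 hours at 37 C. Cytotoxicity was then measured as CellTiter-Glo luminescence after 30 min at room temperature.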
The nature of assay [4]: qHTS assay for small molecules that induce genotoxicity in human embryonic kidney cells expressing luciferase-tagged ATAD5 - cell viability (AID 651634; calls by dose curve; further: nearly all actives have a fitted effect of over 25% in size). An outline of the steps:
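15.5 hr compound or vehicle exposure of HEK293T cells expressing luciferase-tagged ATAD5 at 37C; live-cell protease activity is read by fluorescence after 30 min of CellTiter-Fluor.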

Assay [5] in a line: qHTS assay to test for compound auto fluorescence at 590 nm (red) in HepG2 cells (AID 720674). An outline of the steps:
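HepG2 cells, 2,000 per well in MEM with 10% FBS, attached overnight at 37 C, then got 23 nL compound or DMSO. After 1 hr at 37 C, 5% CO2, red fluorescence was read at 540/590 nm against Rose Bengal sodium as reference.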

Assay [6] is described as follows: qHTS assay to test for compound auto fluorescence at 535 nm (green) in HepG2 cells (AID 720675).
The nature of assay [7]: qHTS assay to test for compound auto fluorescence at 460 nm (blue) in HEK293 cells (AID 720678). An outline of the steps: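 Measured: blue fluorescence (Ex 405/Em 460 nm) of compound-treated HEK293 cells, incubated overnight at 37C with 5% CO2 and scaled to triamterene equivalents.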
Assay [8] can be described thus: qHTS assay to test for compound auto fluorescence at 590 nm (red) in HEK293 cells (AID 720679). An outline of the steps: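 Using HEK293 cells at 2,000 per well, the screen added 23 nL of each compound after cell attachment and incubated overnight (37C, 5% CO2). The plate reader then captured red-label fluorescence, Ex/Em 540/590nm.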
Assay [9] is described as follows: qHTS assay for small molecule disruptors of the mitochondrial membrane potential (AID 720635). Further: potency means the concentration at half of the fitted maximal effect. An outline of the steps:
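HepG2 cells exposed to compound 1 hr at 37C, then Mito-MPS dye 30 min. Ratio read of aggregate (540/590 nm) versus monomer (490/535 nm) fluorescence.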

Assay [10] can be described thus: qHTS assay for small molecule disruptors of the mitochondrial membrane potential - cell viability (AID 720634; calls by dose curve;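 further: human HepG2 liver cancer cells; series mostly up to about 83 µM; nearly all actives have a fitted effect of over 20% in size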). An outline of the steps: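 In this qHTS format, HepG2 cells plated overnight were pinned with compound, incubated 1 hr, and assayed for ATP luminescence with CellTiter-Glo after m-MPI dye addition.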

A number with no mark means an inactive call. Results filed as inconclusive are left out. Calls of active or inactive are those of the source. Unless noted, the call rests on the fitted dose curve; in most records, active means well fitted curve in the direction sought with a large enough effect in the repeat runs; inconclusive means weak or mixed curves; inactive means no such curve, though single readings can be large; an effect the other way counts as inactive or inconclusive.

Take `O=P(O)(OCc1ccccc1)OCc1ccccc1`: the Potency result in assay [1], in assay [2], in assay [3], in assay [4], in assay [5] and in assay [6] was “inactive” each time. Further, in assay [8], the Potency entry is “inactive”. In addition, in assay [7], the compound was classed as inactive.
Turning to `O=C1[C@H]2CCCC[C@H]2C(=O)N1CCCCN1CCN(c2nsc3ccccc23)CC1`, the Potency result in assay [1], in assay [2], in assay [3], in [4], in [5] and in [6] was “inactive” throughout. Moreover, the Potency result in assay [8] is “inactive”. Also, in assay [7], the compound was classed as inactive.
For the compound `CC1=CC=C(C(C)C)CC1`, the Potency entry in [1], in assay [2], in [3], in [4], in [6] and in assay [8] was “inactive” throughout. Further, in assay [7], the outcome was inactive.
As to `COC(=O)C1=C(C)NC(COC(N)=O)=C(C(=O)OC(C)C)C1c1cccc(Cl)c1Cl` (stereo not drawn), the figures for the Potency in [1] and in assay [9] were 16.8 µM (active) and 26.6 µM (active), respectively. Further, the Potency entry in assay [2], in assay [3], in assay [4], in assay [5], in [6] and in assay [8] was “inactive” in each case.
For `CNC(=O)CN(CCN(CCN(CC(=O)[O-])CC(=O)NC)CC(=O)[O-])CC(=O)[O-].O.[Gd+3]`, the Potency entry in assay [1], in assay [2], in assay [3], in assay [4], in assay [9] and in assay [5] was “inactive” in each case. Further, the Potency entry in [8] was “inactive”. The outcome in [7] was inactive.
In the case of `O=S(=O)(Oc1ccc(Cl)cc1)c1ccccc1`, the Potency entry in assay [1], in assay [2], in assay [3], in assay [4], in [5] and in assay [6] was “inactive” in each case. In addition, in assay [8], the Potency result is “inactive”. Besides, in assay [9], the Potency is 19.3 µM (active). In assay [7], the compound was classed as inactive.
Take `C/C=C/C=C/CO`: the Potency result in [1], in assay [2], in assay [3], in assay [10], in assay [9] and in [5] was “inactive” each time. Moreover, the Potency entry in assay [6] and in [8] was “inactive” each time. Also, the call in assay [7] was inactive.
On to `C[C@H](CCC(=O)O)[C@H]1CC[C@H]2[C@@H]3CC[C@@H]4C[C@H](O)CC[C@]4(C)[C@H]3C[C@H](O)[C@]12C`, for which the Potency entry in assay [1], in assay [2], in [3], in assay [10], in assay [5] and in assay [6] was “inactive” in each case. The Potency entry in [8] is “inactive”. In addition, the outcome in [7] was inactive.
With `CCCCC/C=C\C/C=C\CCCCCCCC(=O)NC(C)c1ccccc1` (stereo not drawn), the Potency entry in [1], in [2], in assay [3], in assay [4], in assay [9] and in assay [5] was “inactive” throughout. In addition, the Potency entry in assay [6] and in [8] was “inactive” in each case. In assay [7], the compound was called inactive.
Consider `O=[N+]([O-])c1ccc2[nH]ncc2c1`, for which the Potency result in assay [1], in assay [2], in [3], in assay [10], in assay [5] and in assay [8] was “inactive” in each case. In addition, the Potency in assay [9] is 38.5 µM (active). For the same compound, in assay [7], the call was inactive.
For `COS(=O)(=O)C(F)(F)F`, the Potency entry in assay [1], in assay [2], in [3], in assay [10], in [5] and in assay [6] was “inactive” throughout. Moreover, the Potency result in assay [8] was “inactive”. Further, the outcome in [7] was inactive.
Turning to `CC1=CC[C@H](C(C)C)C=C1`, the Potency entry in [1], in assay [2], in assay [3], in assay [4], in [5] and in [6] was “inactive” each time. Besides, the Potency entry in assay [8] is “inactive”. Moreover, the compound was called inactive in [7].
Take `CCCCc1ncc(/C=C(\Cc2cccs2)C(=O)O)n1Cc1ccc(C(=O)O)cc1`: the Potency result in [1], in [2], in [3], in assay [4], in assay [6] and in assay [8] was “inactive” throughout. Further, the call in assay [7] was inactive.
On to `COc1cc2nc(N3CCN(C(=O)C4COc5ccccc5O4)CC3)nc(N)c2cc1OC` (stereo not drawn), for which the Potency result in [1], in [2], in assay [3], in [10], in assay [9] and in [5] was “inactive” in each case. The Potency entry in assay [6] and in assay [8] was “inactive” each time. Further, the compound was called inactive in [7].
With `CN(C)c1ccc(CCO)cc1`, the Potency entry in assay [1], in assay [2], in assay [3], in assay [4], in assay [9] and in [6] was “inactive” each time. Also, the Potency result in assay [8] is “inactive”. In assay [7], the call was inactive.
In the case of `O=[N+]([O-])c1cccc(S(=O)(=O)O)c1`, the Potency entry in assay [1], in [2], in assay [3], in assay [4], in [5] and in assay [6] was “inactive” each time. Besides, the Potency entry in [8] is “inactive”. Further, the call in assay [7] was inactive.
In the case of `COc1ccc(C(=O)c2ccc(OC)cc2O)c(O)c1`, the results for the Potency in [1] and in [9] were 19.5 µM (active) and 6.16 µM (active), respectively. The Potency result in assay [2], in assay [3], in [5], in [6] and in assay [8] was “inactive” throughout. The outcome in [7] was inactive.
As for `COc1ccc(C)cc1[N+](=O)[O-]`, the Potency entry in [1], in assay [2], in assay [3], in [10], in assay [5] and in [8] was “inactive” each time. In addition, the result in assay [7] was inactive.
Consider `Nc1cccc(S(=O)(=O)c2cccc(N)c2)c1`, for which the Potency entry in assay [1], in [2], in assay [3], in [4], in [10] and in assay [6] was “inactive” throughout. Further, in assay [8], the Potency result is “inactive”. The call in assay [7] was inactive.

Values taken from PubChem BioAssay (Tox21).
